# An excerpt weighted towards active compounds, which were near 0.28% of everything screened.
# hcGAS inh = inhibitors of human cGAS; Q8N884; recombinant h-cGAS, ATP depletion, Kinase-Glo luminescence; inhibition, % at 12.5 µM; 290,000 tested, 0.081% active;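 also: 0% = vehicle reaction and 100% = reaction without DNA for no activity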
# Target sequence (Q8N884 whole entry, looked up): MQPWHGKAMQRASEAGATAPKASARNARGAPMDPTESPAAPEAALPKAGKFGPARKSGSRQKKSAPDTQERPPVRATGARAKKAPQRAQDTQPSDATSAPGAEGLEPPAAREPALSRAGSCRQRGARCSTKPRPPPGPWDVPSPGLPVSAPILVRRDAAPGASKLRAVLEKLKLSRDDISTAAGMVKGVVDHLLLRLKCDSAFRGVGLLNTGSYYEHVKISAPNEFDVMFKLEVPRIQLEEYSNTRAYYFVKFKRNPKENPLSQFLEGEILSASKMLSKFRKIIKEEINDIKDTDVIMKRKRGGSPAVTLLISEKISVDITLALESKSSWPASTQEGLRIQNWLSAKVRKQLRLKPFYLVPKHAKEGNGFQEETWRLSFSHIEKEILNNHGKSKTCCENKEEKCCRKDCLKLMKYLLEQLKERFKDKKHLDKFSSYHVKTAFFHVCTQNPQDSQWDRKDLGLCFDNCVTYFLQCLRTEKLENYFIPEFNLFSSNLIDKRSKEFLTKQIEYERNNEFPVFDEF
# mcGAS inh = mouse cGAS inhibition by luminescence. Q8C6L5. recombinant cGAS, Kinase-Glo ATP depletion luminescence. inhibition, % at 12.5 µM. 160,000 tested, 0.15% active. AID 1259399;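 also: 0% = negative control wells and 100% = reference inhibitor with no enzyme activity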
# NPYLR7 agonist = mosquito NPYLR7 agonism; HEK293T NPYLR7/Galpha15, GCaMP6s calcium fluorescence; activation, % at 10 µM; 270,000 tested, 0.15% active; in the data active = activation above about 40%;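 also: 0% = vehicle and 100% = reference agonist at the receptor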
# * = called active by the depositor; x = not tested or not shown; ! = a repeat was not active. Rule as the data show it, unless noted: active = inhibition above about 40%; inactive = the rest.
SMILES,hcGAS inh,mcGAS inh,NPYLR7 agonist
CCN1C(=CC=Cc2sc3ccccc3[n+]2CC)Sc2ccccc21,-49,x,-12
COc1ccccc1-c1cc(C(=O)N2CCc3ccccc3C2)nc2cc(C(C)(C)C)nn12,6,84*,-2
c1ccn2c(Sc3ncnc4sc5c(c34)CCCC5)nnc2c1,0,x,4
CCN(CC)CC(=O)N1N=C(c2ccc(Cl)cc2)CC1c1ccco1 (stereo unspecified),5,-3,-2
O=C(NC1CC1)C1CCN(C2CCN(C(=O)c3csc4c3CCCC4)CC2)CC1,-3,x,-6
O=c1cc(O)c2ccc(O)cc2o1,3,0,3
CC(C)N1CCc2c(sc(NC(=O)c3ccnn3C)c2-c2nc3ccccc3s2)C1,-1,-3,x
CCCC(=O)NC(N)=Nc1nc(C)c2cc(C)ccc2n1,-7,-2,-6
CN(Cc1ccccc1)C1=CC2=CC(=C(C#N)C#N)CCC2CC1 (stereo unspecified),-3,x,118*
COc1ccc(CN(CCc2c[nH]c3ccccc23)Cc2nc(C(=O)NCC3CCCO3)co2)c(OC)c1 (stereo unspecified),2,2,x
CC(C)N1CCc2c(sc(NC(=O)CN3C(=O)CCC3=O)c2-c2nc3ccccc3s2)C1,56*,51*,33
CCOC(=O)c1cc(O)c(C(=O)OCC)s1,-3,-4,62*!
O=c1oc2c(CN3CCN(CCO)CC3)c(O)ccc2cc1-c1ccccn1,-7,x,10
N#CC1C(=N)SC(=N)C(C#N)C1c1ccc(Cl)cc1Cl (stereo unspecified),7,x,164*
CCNc1ccc(OC)nc1,0,x,55*
Cc1cc(O)c(CN2CCCC2)c2c1C(=O)/C(=C/c1cc3ccccc3o1)O2,-3,-2,57*
COc1cccc(CSc2nnc(C(C)NC(=O)C(Cl)Cl)n2-c2ccc(C)cc2)c1 (stereo unspecified),8,-6,0
Cc1nc2ccccc2nc1-c1ccc2c(c1)OCO2,-9,-10,x
CC1=NN(c2cccc(C(=O)O)c2)C(=O)/C1=C\c1ccc(-c2ccccc2C(=O)O)o1,-6,64*,-4
COc1cc(C=C2Oc3cc(O)ccc3C2=O)cc(OC)c1OC,-8,x,83*
COc1ccc(C2=NN(C(=O)CN3CCC4(CC3)OCCO4)C(c3ccccc3OC)C2)cc1 (stereo unspecified),78*,-3,14
CC(=O)Oc1cc2oc(=O)c(Cl)c(C)c2cc1Cl,72*,29,-1
O=C(O)CCC(=O)c1cccs1,48*,-7,0
Cc1ccc2c(=O)c3ccccc3n(CCCN)c2c1C,71*,x,-2
CC(C)c1nc(NC(=O)c2[nH]ncc2Br)n(C)n1,49*,x,85*
SMILES,hcGAS inh,mcGAS inh,NPYLR7 agonist
COCc1cc(C)nc(OCC(=O)N/N=C\c2cc(Br)cc(I)c2O)c1C#N,-1,1,0
CN1CCN(C(=O)/C=C/c2ccc(Cl)cc2Cl)CC1,-2,-6,-3
O=C(c1cc(Br)c[nH]1)N1CCN(c2ccccc2)CC1,-15,x,15
Cc1ccc(C)c(-n2c(C)cn3c4c(=O)n(CC(C)C)c(=O)n(C)c4nc23)c1,-7,-8,4
COc1ccc(CN2COc3ccc4c(c3C2)O/C(=C\c2ccncc2)C4=O)cc1,-7,-6,23
COc1ccccc1N1CC(c2nc3ccccc3n2Cc2ccccc2F)CC1=O (stereo unspecified),-6,-2,3
Cc1oc(-c2cccc(NC(=O)CC(C)C)c2)nc1CNC(=O)Cc1cc(F)cc(F)c1,-7,-8,56*
CCC(C)N(Cc1ccc(OS(=O)(=O)c2ccc(OC)cc2)cc1)C(=O)c1ccccc1Cl (stereo unspecified),3,1,0
CCc1cc(=O)[nH]c2n[nH]c(=S)n12,3,x,-3
COC(=O)n1c(=O)oc2cc(S(=O)(=O)N3CCOCC3)ccc21,-6,x,-1
NC(=O)c1cc(-c2ccccc2)sc1NC(=O)CCl,4,81*,-8
N=C(N)c1ccc(OCCCCCOc2ccc(C(N)=O)cc2)cc1,-6,0,5
CCCCCn1c(=O)c2c(nc3n2CCN3c2cc(C)cc(C)c2)n(C)c1=O,-2,x,140*
O=[N+]([O-])c1ccc(OC2=NS(=O)(=O)c3cc([N+](=O)[O-])ccc32)cc1,-8,-5,9
Cc1nc(-c2ccsc2)sc1C(=O)NCc1ccccc1,-5,-7,0
O=C(O)CN1C(=O)/C(=C\c2ccc(O)c(O)c2)SC1=S,-2,5,13
O=C(CCl)N1N=C(c2ccc(Cl)cc2)CC1c1ccco1 (stereo unspecified),-7,52*,-5
CCCc1ccc(S(=O)(=O)Nc2cc(Cl)ccc2Sc2nncn2C)cc1,-5,x,6
COCCC1(C(=O)O)CCCN(C(=O)N2CCOCC2)C1 (stereo unspecified),-14,-5,x
O=c1[nH]c(N2CCCC(CN3CCOCC3)C2)ncc1F (stereo unspecified),-5,x,5
O=C1NC(=S)S/C1=C/C=C/c1ccccc1,-5,4,-6
CCN(CC)CCCC(C)NC(=O)c1cc(-c2ccc(OC)cc2)nc2cc(-c3ccc(Cl)cc3)nn12 (stereo unspecified),-3,-3,6
CCc1nc(Cl)c2c3c(sc2n1)CN(CC)CC3,-3,x,4
CC(C)CNC(=O)C1(C)CCCCCN1C(=O)c1ccncc1 (stereo unspecified),-1,-1,-7
CCOC(=O)c1nccn1Cc1nc(-c2cc(OC)ccc2F)oc1C,-4,-17,-4
SMILES,hcGAS inh,mcGAS inh,NPYLR7 agonist
COc1cc(N=c2scc(-c3ccccc3)n2-c2ccc(OC)c(OC)c2)cc(OC)c1,-5,-4,19
Cc1ccccc1-n1nc(C)c(-c2ccccc2)c1NC(=O)CN(CC(C)C)S(=O)(=O)c1ccc([N+](=O)[O-])cc1,-7,-5,-1
CCN1CCN(Cc2c(O)cc(C)c3c2O/C(=C\c2ccco2)C3=O)CC1,-1,-6,65*
CCC(=O)N(C)c1nnc(C23CC4CC(CC(C4)C2)C3)s1,-4,-2,3
CCN1CCc2c(sc(NC(=O)CS(=O)(=O)c3ccccc3)c2-c2nc3ccccc3s2)C1,-9,-8,22
C#CCSc1nnc(-c2ccccc2)c2sc(C)nc12,3,-1,0
S=c1n(CN2CCCC2c2ccccc2)cc2ccccn12 (stereo unspecified),55*,x,13
Cc1ccc(OCCNC(=O)N2CCN(S(=O)(=O)c3ccccc3Cl)CC2)c(C)c1,-11,-8,46*
O=C1CCCCCN1CP(=O)(O)CN1CCCCC1,-8,-4,x
O=C(c1snc2c(=O)n(Cc3ccccc3)c(=O)[nH]c12)N1CCSCC1,-2,x,65*
O=C(Nc1nc(-c2ccccn2)cs1)c1cccc(N2CCCC2=O)c1,-15,-9,12
O=C(NCCc1ccc2c(c1)OCO2)N1CCC(N2CCCC2)C1 (stereo unspecified),-1,x,0
O=c1[nH]c(=S)[nH]c2c1C(c1cccc([N+](=O)[O-])c1)c1c([nH]c(=S)[nH]c1=O)O2,30,55*,5
NC(=NS(=O)(=O)Cc1ccccc1)Nc1nc2ccccc2o1,-7,x,4
CC(C)(C)NN=Cc1cc(Br)c(O)c(Br)c1,7,75*,4
COCC(=O)Nc1nn(C)c2c1C(C)CC(=O)N2 (stereo unspecified),0,-4,-13
CCOC(=O)CC1COCCN1Cc1nc(-c2cc3c(cc2Cl)OCO3)oc1C (stereo unspecified),3,x,5

# Compound activity from PubChem BioAssay.
